# Several values for one entry are separate records, joined by “and”; a condition that tells them apart may be missing. Equal entries are not always repeated. Records with an inconclusive call do not appear. For some of these results: Results with a measured potency or affinity are listed apart. Some structures have more than one record in an assay (separate samples or runs), and their calls can disagree. Activity calls are given as the source filed them.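 How the source made its calls, unless noted: active means compounds whose cell count with miR-34 switched on is under 0.7 times the count with it off; inactive means the rest.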
# How the values were obtained:
# [1] = sensitizers of A549 cells to miR-34 induction, primary screen, imaging, A549 dox-inducible miR-34, nuclei and caspase counts (AID 1347080); settings: A549 miR-34 inducible, Hoechst nuclei count, 48 h
# [2] = survival rescue of mitochondrial mutant cells in low glucose, primary screen, MELAS cybrids, Rieske KO mouse fibroblasts, CellTiter-Glo (AID 1508586;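 active means mean z-score across replicates of 1.96 or higher in either the MELAS or the Rieske mutant cell line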;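 further: z relative to plate mean and SD of compound and empty wells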)
# [3] = viability rescue of complex I mutant cybrids, primary screen, cell-based, galactose medium, ATP luminescence (AID 1645843;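 active means z-score of at least 1.8 in each of two replicates, scored against plate mean and spread of sample wells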;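 further: positive z means more ATP and so rescue of galactose-driven cybrid death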); settings: complex I mutant cybrid cells, 72 h, stronger effect = higher value
# [4] = liver-stage malaria parasite growth inhibition, primary screen, cell-based, HepG2, luciferase luminescence, HepG2 viability (AID 624349; in the data active means parasite load remaining mostly below about 12%, no sharp cut-off; inactive means mostly above about 10%;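 further: 100% = mean of DMSO negative control wells on the same plate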); settings: P. berghei liver stage in HepG2, luciferase luminescence, concentration not given here; parasite load remaining: stronger effect = lower value; viability: measured here: HepG2 viability without parasites
# [5] = target: NAD(+) hydrolase SARM1 (Homo sapiens) (UniProt Q6SZW1); assay: SARM1 TIR NADase inhibitors, cell lysate, NAD-Glo luminescence (AID 1508614;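 active means compound whose remaining NAD level is above about 45 nM, limit read from the data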); settings: SAM-TIR HEK293T lysate NADase, at 1 µM, stronger effect = higher value
# [6] = target: Mitogen-activated protein kinase 7 (Homo sapiens) (UniProt Q13164); assay: ERK5 transactivation activators in reporter cells, primary screen, cell-based, HTS (AID 1508626;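 active means luciferase signal above three times the same-plate solvent-only control wells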;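 further: luciferase driven by Gal4-ERK5 fusion binding five Gal4 sites before minimal TATA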); settings: HeLa Gal4-ERK5 transactivation, 18 h, at 5 µM, stronger effect = higher value
# [7] = tested on: Hepatitis C virus NS3 helicase; assay: HCV NS3 helicase inhibitors, primary screen, biochemical, fluorescence polarization, LOPAC1280 library (AID 687035; in the data active means inhibition above about 37%); settings: Purified HCV NS3 helicase, Cy5-dT15 ssDNA binding fluorescence polarization; stronger effect = higher value; concentration not given here
# [8] = Cy5 fluorescence quenching or enhancement artefacts, artefact control for HCV NS3 helicase inhibitor project, biochemical, LOPAC1280 (AID 687037; call rule not given here); settings: Cy5-DNA-NS3h complex fluorescence interference counterscreen
# [9] = hESC survival regulators, cell-based (AID 493140; call rule not given here;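 further: cells exposed to compounds for four days before counting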); settings: human embryonic stem cell survival screen; stronger effect = higher value
# [10] = target: ATP-dependent translocase ABCB1 (Homo sapiens) (UniProt P08183); assay: MDR1 (ABCB1) efflux transporter inhibition, cell-based (AID 377; in the data active means fluorescence slope change above about 50%); settings: MDR1-expressing cells, fluorescent substrate accumulation slope; stronger effect = higher value; concentration not given here
# [11] = polyglutamine-triggered caspase-3 activation inhibitors, cell-based (AID 1583); settings: polyglutamine-induced caspase-3 activation, cell assay; stronger effect = higher value;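 tested at 10 µM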
# [12] = suppressors of polyQ aggregation in yeast, 75Q-TubU reporter (AID 1593); settings: Yeast 75Q polyglutamine aggregation reporter
# [13] = rescue of polyQ-huntingtin neuronal dysfunction in worms, whole organism, C. elegans mechanosensory neurons, N-terminal huntingtin (AID 1599); settings: touch response, stronger effect = higher value
# [14] = inhibitors of mitochondrial cytochrome c release, biochemical, purified mitochondria (AID 1603); settings: stronger effect = lower value;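 further: mouse liver mitochondria challenged with calcium chloride; signal normalized to the plate average as 100%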
# [15] = inhibitors of polyQ protein aggregation (AID 1604); settings: polyglutamine-induced protein aggregation inhibition assay; stronger effect = higher value; tested at 2.5 µM
# [16] = enhancers of glutamate uptake in motor neurons, MN-1 cell line (AID 1612); settings: MN-1 motor neuron cells, stronger effect = higher value;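 further: tested at 1 µM final; 0% = mean of DMSO vehicle wells on each plate; positive means more glutamate uptake than control and negative means less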
# [17] = reducers of polyQ inclusions in PC12 cells, cell-based, NGF-treated PC12, GFPQ80 (AID 1614); settings: PC12 NGF-treated GFP-polyQ80 inclusion reduction;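 further: lower means fewer inclusions and 0 means no inclusions at all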
# [18] = suppressors of polyglutamine aggregation in yeast, 75Q-TubH (AID 1616); settings: S. cerevisiae 75Q-TubH polyglutamine aggregation suppression; stronger effect = higher value
# [19] = stronger effect = lower value, cell number ratio, induced over uninduced
# [20] = measured here: relative caspase fold change +Dox/-Dox
# [21] = measured here: total cells with miR-34 induction, stronger effect = lower value
# [22] = measured here: total cells without miR-34 induction
# [23] = MELAS cybrid survival, CellTiter-Glo 48 h, stronger effect = higher value
# [24] = Rieske KO mouse fibroblast survival, CellTiter-Glo 72 h
# ATP-dependent translocase ABCB1 (Homo sapiens), sequence (P08183 whole entry, looked up): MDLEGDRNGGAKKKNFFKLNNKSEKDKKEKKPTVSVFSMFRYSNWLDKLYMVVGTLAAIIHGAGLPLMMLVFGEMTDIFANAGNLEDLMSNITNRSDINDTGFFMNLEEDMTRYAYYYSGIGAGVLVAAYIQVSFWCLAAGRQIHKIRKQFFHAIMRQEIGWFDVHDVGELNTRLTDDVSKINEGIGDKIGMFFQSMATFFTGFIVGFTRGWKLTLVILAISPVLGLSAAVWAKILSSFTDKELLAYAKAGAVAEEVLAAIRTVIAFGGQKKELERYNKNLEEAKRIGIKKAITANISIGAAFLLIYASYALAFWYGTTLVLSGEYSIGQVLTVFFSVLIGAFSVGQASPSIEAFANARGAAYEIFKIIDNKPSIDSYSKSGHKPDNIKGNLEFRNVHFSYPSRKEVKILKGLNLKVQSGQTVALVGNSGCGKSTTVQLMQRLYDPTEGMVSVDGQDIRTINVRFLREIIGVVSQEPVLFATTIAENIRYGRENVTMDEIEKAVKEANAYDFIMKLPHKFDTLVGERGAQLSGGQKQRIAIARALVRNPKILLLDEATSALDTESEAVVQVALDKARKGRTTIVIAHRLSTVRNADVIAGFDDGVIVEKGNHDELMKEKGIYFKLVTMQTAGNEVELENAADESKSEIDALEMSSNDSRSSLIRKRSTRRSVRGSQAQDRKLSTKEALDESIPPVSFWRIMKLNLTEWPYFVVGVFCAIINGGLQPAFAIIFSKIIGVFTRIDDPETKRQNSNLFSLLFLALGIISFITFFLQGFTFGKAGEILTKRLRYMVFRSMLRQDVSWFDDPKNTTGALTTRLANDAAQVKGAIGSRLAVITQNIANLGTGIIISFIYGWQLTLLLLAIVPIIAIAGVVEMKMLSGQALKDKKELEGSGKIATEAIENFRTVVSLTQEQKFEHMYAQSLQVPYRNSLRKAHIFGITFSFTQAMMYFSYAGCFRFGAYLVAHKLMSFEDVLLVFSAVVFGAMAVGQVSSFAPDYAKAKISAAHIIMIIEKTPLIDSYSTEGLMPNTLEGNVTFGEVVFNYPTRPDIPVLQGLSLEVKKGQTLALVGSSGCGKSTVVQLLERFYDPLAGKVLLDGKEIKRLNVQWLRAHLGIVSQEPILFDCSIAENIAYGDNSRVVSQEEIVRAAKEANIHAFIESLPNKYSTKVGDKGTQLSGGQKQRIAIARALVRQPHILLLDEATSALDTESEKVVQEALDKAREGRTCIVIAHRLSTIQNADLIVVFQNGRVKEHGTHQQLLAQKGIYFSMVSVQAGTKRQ
# NAD(+) hydrolase SARM1 (Homo sapiens), sequence (Q6SZW1 whole entry, looked up, the tested form may be a part): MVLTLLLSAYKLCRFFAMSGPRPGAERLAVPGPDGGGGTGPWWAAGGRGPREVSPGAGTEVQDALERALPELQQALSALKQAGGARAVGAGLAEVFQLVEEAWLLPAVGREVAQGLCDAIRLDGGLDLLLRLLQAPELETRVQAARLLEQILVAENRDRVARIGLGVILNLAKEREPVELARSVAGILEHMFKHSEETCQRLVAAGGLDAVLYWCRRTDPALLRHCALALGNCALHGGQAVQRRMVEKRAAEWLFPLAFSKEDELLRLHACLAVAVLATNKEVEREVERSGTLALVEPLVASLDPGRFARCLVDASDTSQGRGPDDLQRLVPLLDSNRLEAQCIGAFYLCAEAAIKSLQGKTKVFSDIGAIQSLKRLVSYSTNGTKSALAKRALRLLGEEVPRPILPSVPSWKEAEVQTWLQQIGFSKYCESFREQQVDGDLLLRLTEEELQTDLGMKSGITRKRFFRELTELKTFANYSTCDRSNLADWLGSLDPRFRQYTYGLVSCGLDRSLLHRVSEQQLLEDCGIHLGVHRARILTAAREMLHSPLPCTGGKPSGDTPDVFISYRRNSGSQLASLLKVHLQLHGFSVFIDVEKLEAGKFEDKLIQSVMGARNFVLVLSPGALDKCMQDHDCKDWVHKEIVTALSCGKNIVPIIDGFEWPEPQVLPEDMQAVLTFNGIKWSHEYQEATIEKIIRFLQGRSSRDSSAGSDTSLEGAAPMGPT
# Mitogen-activated protein kinase 7 (Homo sapiens), sequence (Q13164 whole entry, looked up, the tested form may be a part): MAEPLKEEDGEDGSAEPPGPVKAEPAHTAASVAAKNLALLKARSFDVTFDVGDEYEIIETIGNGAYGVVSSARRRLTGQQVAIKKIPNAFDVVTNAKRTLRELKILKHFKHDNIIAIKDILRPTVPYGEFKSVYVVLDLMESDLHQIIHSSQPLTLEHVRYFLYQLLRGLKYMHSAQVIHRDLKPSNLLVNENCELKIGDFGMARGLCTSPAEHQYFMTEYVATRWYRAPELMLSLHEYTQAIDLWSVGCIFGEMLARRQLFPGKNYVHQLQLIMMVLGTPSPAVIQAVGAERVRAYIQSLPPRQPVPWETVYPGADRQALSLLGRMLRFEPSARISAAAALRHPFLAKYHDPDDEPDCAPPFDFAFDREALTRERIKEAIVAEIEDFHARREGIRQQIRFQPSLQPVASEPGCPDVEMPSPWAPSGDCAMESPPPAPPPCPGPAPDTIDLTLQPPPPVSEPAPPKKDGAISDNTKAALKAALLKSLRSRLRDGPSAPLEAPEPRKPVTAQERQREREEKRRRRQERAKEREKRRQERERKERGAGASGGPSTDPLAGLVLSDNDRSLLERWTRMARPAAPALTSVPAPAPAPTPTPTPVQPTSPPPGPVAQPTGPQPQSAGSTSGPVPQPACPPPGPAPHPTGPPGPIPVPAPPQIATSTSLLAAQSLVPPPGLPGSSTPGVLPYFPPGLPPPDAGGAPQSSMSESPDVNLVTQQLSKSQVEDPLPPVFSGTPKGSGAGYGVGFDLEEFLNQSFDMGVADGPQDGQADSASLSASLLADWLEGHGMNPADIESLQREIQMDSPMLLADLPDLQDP
smiles,measurement,setting,value
CN1C2CCC1CC(=O)C2,fold change,[1]; [19],0.86 (inactive)
same,fold change,[1]; [20],0.54
same,cell count,[1]; [21],8780
same,cell count,[1]; [22],10200
same,z-score,[2]; [23],0.543 (inactive)
same,z-score,[2]; [24],-0.508
same,z-score,[3],0.545 (inactive)
Cc1ccc(C(C)Nc2ncnc3sccc23)cn1 (configuration not stated),fold change,[1]; [19],0.921 (inactive)
same,fold change,[1]; [20],1.09
same,cell count,[1]; [21],5250
same,cell count,[1]; [22],5700
same,z-score,[2]; [23],-0.723 (inactive)
same,z-score,[2]; [24],-0.439
same,z-score,[3],-0.4 (inactive)
COCC1OC(=O)c2coc3c2[C@@]1(C)C1=C(C3=O)[C@@H]2CCC(=O)[C@@]2(C)CC1OC(C)=O (some centres not stated),fold change,[1]; [19],0.933 (inactive)
same,fold change,[1]; [20],0.632
same,cell count,[1]; [21],3850
same,cell count,[1]; [22],4130
same,z-score,[2]; [23],3.45 (active)
same,z-score,[2]; [24],-0.534
Oc1ccc(C2(c3ccc(O)cc3)CCCCC2)cc1,fold change,[1]; stronger effect = lower value,0.911 (inactive)
same,fold change,[1]; [20],0.41
same,cell count,[1]; [21],7610
same,cell count,[1]; [22],8350
same,z-score,[2]; [23],-0.617 (inactive)
same,z-score,[2]; [24],-0.22
same,z-score,[3],-1.9 (inactive)
CN1CCN(c2nc3ccccc3nc2Cl)CC1,fold change,[1]; [19],0.946 (inactive)
same,fold change,[1]; [20],0.445
same,cell count,[1]; [21],7800
same,cell count,[1]; [22],8250
same,z-score,[2]; [23],-0.222 (inactive)
same,z-score,[2]; [24],-0.11
CC(=O)O[C@@]12CO[C@@H]1CC(O)[C@@]1(C)C(=O)C(O)C3=C(C)C(O)C[C@@](O)(C(OC(=O)c4ccccc4)[C@H]21)C3(C)C (some centres not stated),fold change,[1]; [19],1 (inactive)
same,fold change,[1]; [20],0.634
same,cell count,[1]; [21],6370
same,cell count,[1]; [22],6370
same,z-score,[2]; [23],-0.382 (inactive)
same,z-score,[2]; [24],1.02
CCCN1CCO[C@@H]2c3cc(O)ccc3OC[C@@H]21,fold change,[1]; [19],0.947 (inactive)
same,fold change,[1]; [20],0.482
same,cell count,[1]; [21],8140
same,cell count,[1]; [22],8590
same,z-score,[2]; [23],0.111 (inactive)
same,z-score,[2]; [24],0.146
CN1C[C@H](C(=O)N[C@]2(C)O[C@@]3(O)[C@@H]4CCCN4C(=O)[C@H](Cc4ccccc4)N3C2=O)C=C2c3cccc4[nH]cc(c34)C[C@H]21,parasite load remaining,[4],33.4% (inactive)
same,viability,[4],106%
same,fold change,[1]; stronger effect = lower value,0.866 (inactive)
same,fold change,[1]; [20],1.34
same,cell count,[1]; [21],8820
same,cell count,[1]; [22],10200
same,z-score,[2]; [23],-0.409 (inactive)
same,z-score,[2]; [24],-0.32
same,remaining NAD,[5],10 nM (inactive)
same,luciferase signal,[6],80 AU (inactive)
same,z-score,[3],1.08 (inactive)
CN1[C@@H]2CC[C@H]1CC(OC1c3ccccc3CCc3ccccc31)C2 (some centres not stated),parasite load remaining,[4],67% (inactive)
same,viability,[4],69.7%
same,fold change,[1]; [19],0.913 (inactive)
same,fold change,[1]; [20],0.451
same,cell count,[1]; [21],8290
same,cell count,[1]; [22],9070
same,z-score,[2]; [23],-1.44 (inactive)
same,z-score,[2]; [24],0.907
CCCCCN(C)CCC(O)(P(=O)(O)O)P(=O)(O)O,inhibition,[7],-2% (inactive)
same,fluorescence ratio (interference),[8],1 (inactive)
same,fold change,[1]; [19],0.977 (inactive) and 0.868 (inactive)
same,fold change,[1]; [20],0.937 and 1.66
same,cell count,[1]; [21],10500 and 8850
same,cell count,[1]; [22],10800 and 10200
same,z-score,[2]; [23],-0.786 (inactive) and -0.235 (inactive)
same,z-score,[2]; [24],0.068 and -1.03
same,z-score,[3],0.42 (inactive) and 0.08 (inactive)
CCCCCC[C@H]1C(=O)O[C@H](C)C(NC(=O)c2cccc(NC=O)c2O)C(=O)O[C@@H](C)[C@@H]1OC(=O)CC(C)C (some centres not stated),survival,[9],38.8 (inactive)
same,parasite load remaining,[4],0.52% (inactive) and 0.28% (active)
same,viability,[4],30.3% and 71%
same,fold change,[1]; stronger effect = lower value,1.21 (inactive)
same,fold change,[1]; [20],0.771
same,cell count,[1]; [21],3300
same,cell count,[1]; [22],2720
same,z-score,[2]; [23],0.402 (inactive)
same,z-score,[2]; [24],0.0989
C[C@]12CCC3[C@@H](CC[C@@H]4C[C@H](O)CC[C@]34C)[C@@H]1CCC2=O (some centres not stated),fluorescence slope change,[10],52.7% (active)
same,survival,[9],4.25 (inactive)
same,parasite load remaining,[4],68.6% (inactive)
same,viability,[4],95.7%
same,fold change,[1]; stronger effect = lower value,0.895 (inactive)
same,fold change,[1]; [20],1.16
same,cell count,[1]; [21],8930
same,cell count,[1]; [22],9980
same,z-score,[2]; [23],-0.449 (inactive)
same,z-score,[2]; [24],0.448
CCC(C)(C)O,fold change,[1]; stronger effect = lower value,0.953 (inactive)
same,fold change,[1]; [20],0.901
same,cell count,[1]; [21],9020
same,cell count,[1]; [22],9470
same,remaining NAD,[5],10 nM (inactive)
C(#CCN1CCCC1)CN1CCCC1,fluorescence slope change,[10],19.7% (inactive)
same,survival,[9],6.42 (inactive)
same,parasite load remaining,[4],82.8% (inactive) and 98.5% (inactive)
same,viability,[4],112% and 92.6%
same,fold change,[1]; [19],0.85 (inactive)
same,fold change,[1]; [20],1.28
same,cell count,[1]; [21],8550
same,cell count,[1]; [22],10100
same,z-score,[2]; [23],0.0358 (inactive)
same,z-score,[2]; [24],-0.183
CN1C[C@H](CO)C=C2c3cccc4[nH]cc(c34)C[C@H]21,fluorescence slope change,[10],116% (active)
same,inhibition,[11],16.6%
same,score,[12],1.69
same,rescue above control,[13],7.23
same,cytochrome c release ratio,[14],1.6
same,inhibition of aggregation,[15],44.9%
same,glutamate uptake change,[16],-16.1%
same,inclusion score,[17],2
same,aggregation suppression score,[18],1.67
same,survival,[9],7.67 (inactive)
same,parasite load remaining,[4],67.2% (inactive) and 71.4% (inactive)
same,viability,[4],100% and 77.2%
same,fold change,[1]; stronger effect = lower value,0.809 (inactive)
same,fold change,[1]; [20],1.6
same,cell count,[1]; [21],8450
same,cell count,[1]; [22],10400
CC[C@]1(O)CCC2C3CCC4=CCCCC4C3CC[C@@]21C (some centres not stated),fold change,[1]; stronger effect = lower value,1.01 (inactive)
same,fold change,[1]; [20],1.28
same,cell count,[1]; [21],5670
same,cell count,[1]; [22],5590
same,z-score,[3],-0.425 (inactive)
Nc1cc2c(ncn2CCOCP(=O)(O)O)c(=O)[nH]1,fold change,[1]; stronger effect = lower value,1.06 (inactive)
same,fold change,[1]; [20],1.02
same,cell count,[1]; [21],3380
same,cell count,[1]; [22],3200
same,z-score,[3],-0.655 (inactive)
CCC(=O)OC(Cc1ccccc1)(c1ccccc1)C(C)CN(C)C (configuration not stated),survival,[9],8.25 (inactive)
same,parasite load remaining,[4],85.5% (inactive)
same,viability,[4],74.7%
same,fold change,[1]; stronger effect = lower value,0.896 (inactive)
same,fold change,[1]; [20],0.845
same,cell count,[1]; [21],9110
same,cell count,[1]; [22],10200
same,z-score,[2]; [23],0.276 (inactive)
same,z-score,[2]; [24],-0.451

# Reference: PubChem BioAssay
